Inconclusive results are not listed. Entries that show only a call come without a potency. Activity calls are given as the source filed them. Calls follow the shape of the dose curve; as a rule, active = well fitted cell-killing curve with a large enough effect in the repeat runs; inconclusive = weak or mixed curves, or effect the other way; inactive = flat fitted curve, though single readings scatter.
Test: qHTS RealTime-Glo MT Cell Viability Assay in HEK293 cells - 8 hour (AID 1224887); also: top concentration of the series differs between compounds; nearly all actives have a fitted effect of over 50% in size
Details: RealTime-Glo luminescence; series mostly up to 76.8 µM
In short: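 Viable HEK293 cells reduce a cell-permeant prosubstrate; the product diffuses out and is consumed by NanoLuc in the medium to give light. Compounds went in after a 5 h incubation and plates were read over the treatment course.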
With `CC(CCc1ccc2c(c1)OCO2)NN` (stereo not drawn) the Potency was “inactive”. In the case of `CO[Si](C)(OC)OC`, the Potency is reported as “inactive”. For `CCC1(C)CC(=O)NC1=O` (stereo not drawn), the Potency was “inactive”. With `CC(=O)CC(c1ccc([N+](=O)[O-])cc1)c1c(O)c2ccccc2oc1=O` (stereo not drawn) the Potency was “inactive”. For `COc1ccc([C@@H]2Sc3ccccc3NC(=O)[C@@H]2O)cc1`, the Potency was “inactive”. With `Nc1nc(Cl)nc2c1ncn2[C@@H]1O[C@H](CO)[C@@H](O)[C@@H]1F` the Potency was “inactive”. For `O=C(O)C(Cc1cc(I)c(O)c(I)c1)c1ccccc1` (stereo not drawn), the Potency was “inactive”. For `CO[C@@]12[C@H](COC(N)=O)C3=C(C(=O)C(C)=C(N)C3=O)N1C[C@@H]1N[C@@H]12`, the Potency was “inactive”. In the case of `CC1=NN(c2ccc(C(=O)O)cc2)C(=O)C1`, the Potency is reported as “inactive”. With `CNC(=S)NC` the Potency was “inactive”. For `CCCCC(=O)O[C@]1(C(=O)CO)CC[C@H]2[C@@H]3CCC4=CC(=O)CC[C@]4(C)[C@H]3[C@@H](O)C[C@@]21C`, the Potency was “inactive”. For `C1COCO1`, the Potency was “inactive”. For `Cc1ccnc2ccccc12`, the Potency was “inactive”. In the case of `CO[C@H]1O[C@H](CO)[C@@H](O)[C@H](O)[C@H]1O`, the Potency is reported as “inactive”. In the case of `CC(=O)Oc1ccc(C(=C2CCCCC2)c2ccc(OC(C)=O)cc2)cc1`, the Potency is reported as “inactive”. In the case of `CCc1cccc(N(C)C(N)=Nc2cccc3ccccc23)c1`, the Potency is reported as “inactive”. In the case of `CCCCCCCC/C=C\CCCCCCCC(=O)OC`, the Potency is reported as “inactive”. With `ON(Cc1ccccc1)Cc1ccccc1` the Potency was “inactive”. In the case of `CCC(C)(C)C1CCC(O)CC1` (stereo not drawn), the Potency is reported as “inactive”. In the case of `c1cc[c]([Bi]([c]2ccccc2)[c]2ccccc2)cc1`, the Potency is reported as “inactive”. For `CC(C)(C)C(=O)O`, the Potency was “inactive”. For `NCC1CCCC(CN)C1` (stereo not drawn), the Potency was “inactive”. In the case of `COc1cc2c(cc1OC)-c1cc(=Nc3c(C)cc(C)cc3C)n(C)c(=O)n1CC2`, the Potency is reported as “inactive”.

— PubChem BioAssay (Tox21)
